# Laboratory results taken from PubChem BioAssay (EPA / NIEHS).
# Records with an inconclusive call do not appear. Activity calls are given as the source filed them. Rule for the calls, unless noted: active = hit-call score of the fitted dose curve at least 0.9, where 1 is the maximum; inactive = score below 0.9.
# How the values were obtained:
# [1] = target: Estrogen receptor (Homo sapiens) (UniProt P03372); assay: ATG_ERa_TRANS: Attagene TRANS-FACTORIAL HepG2 Assay for human Estrogen Receptor alpha (ERa) (AID 2282970; active = hit-call score of the fitted dose curve at least 0.9, where 1 is the maximum); conditions: HepG2 Attagene TRANS ERa GAL4 reporter, mRNA
# Procedure, shortened: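 Signal derives from fluorescence of labelled reporter PCR fragments separated by capillary electrophoresis. HepG2 cells transiently carrying multiple GAL4-UAS reporter units were treated 24 hours, and induction above DMSO baseline was fitted as activity.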
# [2] = BSK_3C_Proliferation: Cell Proliferation Assessment in the BioMAP Diversity Plus: 3C Assay (AID 2283006); conditions: primary human endothelial cells (HUVEC);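 for AC50: potency may reflect either rise or fall in cell number versus DMSO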
# Procedure, shortened: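 Proliferation as total protein: sulforhodamine B (0.1%) stain of TCA-fixed subconfluent human umbilical vein endothelial cells, absorbance 560 nm, 48 h after dosing. Activity fitted in both directions against DMSO baseline.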
# [3] = read-out: E-selectin (Homo sapiens) (UniProt P16581); assay: BSK_3C_Eselectin: BioMAP Diversity Plus: 3C Assay for Eselectin Biomarker Activity (AID 2283015); conditions: primary human endothelial cells (HUVEC); actives raise or lower the signal;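 for outcome: cell surface E-selectin protein quantified by ELISA 24 h after dosing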
# Procedure, shortened: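 Endpoint derived by bidirectional fitting against DMSO vehicle; signal is ELISA-detected E-selectin from primary HUVEC at 24 h post-dosing, with parallel SRB staining (0.1% SRB, 560 nm) flagging cytotoxicity.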
# [4] = read-out: Human Leukocyte Antigen - DR isotype (HLADR), HLA-DRA (gene 3122); assay: BSK_3C_HLADR: BioMAP Diversity Plus: 3C Assay for Human Leukocyte Antigen - DR isotype (HLADR) Biomarker Activity (AID 2283019); conditions: primary human endothelial cells (HUVEC); actives raise or lower the signal;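 for outcome: ELISA of cell-surface HLA-DR on HUVEC 24 h after dosing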
# Procedure, shortened: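 Compound added to primary HUVEC cultures, 24 h incubation, then HLA-DR determined by ELISA; endpoint derived by bidirectional fitting relative to DMSO negative control.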
# [5] = read-out: Matrix Metallopeptidase 1 (MMP1), MMP1 (gene 4312); assay: BSK_BE3C_MMP1: BioMAP Diversity Plus: BE3C Assay for Matrix Metallopeptidase 1 (MMP1) Biomarker Activity (AID 2283024); conditions: primary human bronchial epithelial cells; actives raise or lower the signal
# Procedure, shortened: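 ELISA measurement of MMP-1 after 24 h compound exposure of primary human bronchial epithelial cells. Changes in either direction fitted relative to DMSO; parallel SRB staining checked overt cytotoxicity.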
# [6] = BSK_BE3C_SRB: Viability Assessment in the BioMAP Diversity Plus: BE3C Assay (AID 2283028); conditions: primary human bronchial epithelial cells;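 for AC50: fitted both ways so AC50 may mark signal gain or loss versus DMSO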
# Procedure, shortened: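 SRB total-protein staining (0.1%, after TCA fixation) of chemically dosed human bronchial epithelial primary cells at 24 h; DMSO serves as the negative control for bidirectional curve fitting.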
# [7] = read-out: Vascular cell adhesion molecule 1 (VCAM1), VCAM1 (gene 7412); assay: BSK_4H_VCAM1: BioMAP Diversity Plus: 4H Assay for Vascular cell adhesion molecule 1 (VCAM1) Biomarker Activity (AID 2283033); conditions: primary human endothelial cells (HUVEC); actives raise or lower the signal;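 for outcome: cell-surface VCAM-1 protein measured by ELISA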
# Procedure, shortened: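 VCAM-1 ELISA read 24 h after chemical dosing of HUVEC in the BioMAP 4H system, with gain or loss of signal fitted relative to DMSO. Parallel SRB staining (560 nm) checked overt cytotoxicity.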
# [8] = read-out: Interferon-gamma inducible Protein 10 (IP10), CXCL10 (gene 3627); assay: BSK_BE3C_IP10: BioMAP Diversity Plus: BE3C Assay for Interferon-gamma inducible Protein 10 (IP10) Biomarker Activity (AID 2283034); conditions: primary human bronchial epithelial cells; actives raise or lower the signal
# Procedure, shortened: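 IP-10 quantified by ELISA in human primary bronchial epithelial cell cultures at 24 hours post-dosing. Gain or loss of signal fitted relative to DMSO; parallel SRB staining assessed overt cytotoxicity.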
# [9] = read-out: Urokinase-type plasminogen activator receptor (uPAR), PLAUR (gene 5329); assay: BSK_BE3C_uPAR: BioMAP Diversity Plus: BE3C Assay for Urokinase-type plasminogen activator receptor (uPAR) Biomarker Activity (AID 2283039); conditions: primary human bronchial epithelial cells; actives raise or lower the signal;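 for outcome: cells exposed to compound for one day before measurement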
# Procedure, shortened: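 uPAR levels were measured by ELISA after 24 h compound treatment of primary human bronchial epithelial cells, fitted in both directions relative to DMSO. Parallel SRB staining served as the cytotoxicity read-out.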
# [10] = read-out: Interleukin-6 (IL6), IL6 (gene 3569); assay: BSK_CASM3C_IL6: BioMAP Diversity Plus: CASM3C Assay for Interleukin-6 (IL6) Biomarker Activity for (AID 2283040); conditions: primary human coronary artery smooth muscle cells; actives raise or lower the signal
# [11] = read-out: Monocyte Chemoattractant Protein-1 (MCP1), CCL2 (gene 6347); assay: BSK_CASM3C_MCP1: BioMAP Diversity Plus: CASM3C Assay for Monocyte Chemoattractant Protein-1 (MCP1) Biomarker Activity (AID 2283046); conditions: primary human coronary artery smooth muscle cells; actives raise or lower the signal;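 note: MCP-1 level quantified by ELISA 24 h after dosing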
# [12] = BSK_CASM3C_Proliferation: Cell Proliferation Assessment in the BioMAP Diversity Plus: CASM3C Assay (AID 2283047); conditions: primary human coronary artery smooth muscle cells;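 note: sub-confluent cells exposed 48 h before staining; fitted both ways against DMSO so gain or loss of cell number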
# [13] = read-out: Monokine induced gamma interferon (MIG), CXCL9 (gene 4283); assay: BSK_CASM3C_MIG: BioMAP Diversity Plus: CASM3C Assay for Monokine induced gamma interferon (MIG) Biomarker Activity (AID 2283048); conditions: primary human coronary artery smooth muscle cells; actives raise or lower the signal;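 note: MIG protein level measured by ELISA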
# [14] = read-out: Tissue Factor, F3 (gene 2152); assay: BSK_CASM3C_TissueFactor: BioMAP Diversity Plus: CASM3C Assay for Tissue Factor Biomarker Activity (AID 2283052); conditions: primary human coronary artery smooth muscle cells; actives raise or lower the signal;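 note: cell surface tissue factor protein level read by ELISA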
# [15] = read-out: Interferon-gamma inducible Protein 10 (IP10), CXCL10 (gene 3627); assay: BSK_hDFCGF_IP10: BioMAP Diversity Plus: hDFCGF Assay for Interferon-gamma inducible Protein 10 (IP10) Biomarker Activity (AID 2283053); conditions: primary human foreskin fibroblasts; actives raise or lower the signal
# Procedure, shortened: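 ELISA quantification of IP-10 after a 24 h chemical exposure of human dermal foreskin fibroblast primary cultures. Both increases and decreases versus DMSO fitted.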
# [16] = read-out: Epidermal growth factor receptor (EGFR), EGFR (gene 1956); assay: BSK_hDFCGF_EGFR: BioMAP Diversity Plus: hDFCGF Assay for Epidermal growth factor receptor (EGFR) Biomarker Activity (AID 2283057); conditions: primary human foreskin fibroblasts; actives raise or lower the signal
# Procedure, shortened: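 EGFR levels by ELISA in human dermal fibroblast cultures, 24 h post-treatment, fitted bidirectionally versus DMSO. Parallel wells stained with sulforhodamine B to detect overt cytotoxicity.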
# [17] = read-out: Monokine induced gamma interferon (MIG), CXCL9 (gene 4283); assay: BSK_SAg_MIG: BioMAP Diversity Plus: SAg Assay for Monokine induced gamma interferon (MIG) Biomarker Activity (AID 2283092); conditions: primary human HUVEC with PBMC; actives raise or lower the signal
# Procedure, shortened: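 Measures CXCL9 protein by ELISA in a human vascular primary-cell co-culture (umbilical vein endothelium with PBMC) 24 h after chemical addition. Activity is scored up or down from the DMSO control.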
# [18] = BSK_SAg_PBMCCytotoxicity: PBMC Cytotoxicity Assessment in the BioMAP Diversity Plus: SAg Assay (AID 2283093); conditions: primary human HUVEC with PBMC;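 note: PBMC viability measured as Alamar Blue reduction fluorescence at 546/580 nm; fitted both ways against DMSO so a hit may be loss or gain of signal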;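 for AC50: PBMC superantigen activated with SEB plus TSST-1 one hour after compound addition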
# Procedure, shortened: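 Alamar Blue reduction (6 h, 546/580 nm) reports PBMC cytotoxicity after 90 h superantigen activation (SEB, TSST-1; 20 ng/mL final each) with 1 h compound pre-treatment. Gain or loss of signal fitted versus DMSO.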
# [19] = BSK_SAg_Proliferation: Cell Proliferation Assessment in the BioMAP Diversity Plus: SAg Assay (AID 2283095); conditions: primary human HUVEC with PBMC;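 note: relative cell number as total protein by SRB absorbance in sub-confluent culture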
# Procedure, shortened: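 Relative cell number in the endothelial cell/PBMC co-culture was quantified at 96 h by SRB staining (0.1% SRB, 10% TCA fixation, read at 560 nm). Curves were fitted in both directions relative to DMSO baseline.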
# [20] = target: Bile acid receptor (Homo sapiens) (UniProt Q96RI1); assay: ATG_FXR_TRANS: Attagene TRANS-FACTORIAL HepG2 Assay for Farnesoid X Receptor (FXR) (AID 2282979; active = hit-call score of the fitted dose curve at least 0.9, where 1 is the maximum;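 note: hits raise reporter mRNA above DMSO so AC50 marks FXR activation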); conditions: HepG2 Attagene TRANS FXR-GAL4 reporter transcription
# Procedure, shortened: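 After 24 h chemical treatment of transfected HepG2 cells, GAL4-UAS reporter transcripts driven by an exogenous FXR-GAL4 fusion were measured by RT-PCR and capillary electrophoresis. Increases over DMSO were fitted.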
# E-selectin (Homo sapiens), sequence (P16581 whole entry, looked up): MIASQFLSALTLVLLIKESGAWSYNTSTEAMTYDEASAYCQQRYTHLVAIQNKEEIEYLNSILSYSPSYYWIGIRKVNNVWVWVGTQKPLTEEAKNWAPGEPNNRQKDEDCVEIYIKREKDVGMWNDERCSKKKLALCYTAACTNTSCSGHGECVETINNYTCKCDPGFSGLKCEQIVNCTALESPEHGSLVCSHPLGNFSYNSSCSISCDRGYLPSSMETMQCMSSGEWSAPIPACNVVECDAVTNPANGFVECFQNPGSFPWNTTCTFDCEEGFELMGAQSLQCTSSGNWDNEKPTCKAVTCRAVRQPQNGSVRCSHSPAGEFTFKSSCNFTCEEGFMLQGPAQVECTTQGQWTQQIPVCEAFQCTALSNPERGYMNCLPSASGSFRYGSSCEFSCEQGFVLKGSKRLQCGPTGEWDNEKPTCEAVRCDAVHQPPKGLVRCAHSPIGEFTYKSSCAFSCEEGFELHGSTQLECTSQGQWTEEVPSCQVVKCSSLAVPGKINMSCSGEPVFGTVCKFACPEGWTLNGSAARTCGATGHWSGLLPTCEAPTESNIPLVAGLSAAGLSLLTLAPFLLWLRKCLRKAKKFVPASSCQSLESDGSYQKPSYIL
# Bile acid receptor (Homo sapiens), sequence (Q96RI1 whole entry, looked up, the tested form may be a part): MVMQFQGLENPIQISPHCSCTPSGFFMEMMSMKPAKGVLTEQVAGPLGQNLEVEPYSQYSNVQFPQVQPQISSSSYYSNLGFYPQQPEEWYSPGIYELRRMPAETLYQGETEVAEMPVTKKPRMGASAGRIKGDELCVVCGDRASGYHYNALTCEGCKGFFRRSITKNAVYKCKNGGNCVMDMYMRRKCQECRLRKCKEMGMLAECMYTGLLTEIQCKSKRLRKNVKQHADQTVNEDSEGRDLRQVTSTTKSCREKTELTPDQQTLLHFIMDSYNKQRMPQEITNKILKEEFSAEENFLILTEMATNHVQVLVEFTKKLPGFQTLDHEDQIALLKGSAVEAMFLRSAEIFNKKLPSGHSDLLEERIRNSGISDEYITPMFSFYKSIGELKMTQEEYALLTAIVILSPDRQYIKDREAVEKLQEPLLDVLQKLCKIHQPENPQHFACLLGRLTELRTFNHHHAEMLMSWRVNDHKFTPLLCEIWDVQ
# Estrogen receptor (Homo sapiens), sequence (P03372 whole entry, looked up, the tested form may be a part): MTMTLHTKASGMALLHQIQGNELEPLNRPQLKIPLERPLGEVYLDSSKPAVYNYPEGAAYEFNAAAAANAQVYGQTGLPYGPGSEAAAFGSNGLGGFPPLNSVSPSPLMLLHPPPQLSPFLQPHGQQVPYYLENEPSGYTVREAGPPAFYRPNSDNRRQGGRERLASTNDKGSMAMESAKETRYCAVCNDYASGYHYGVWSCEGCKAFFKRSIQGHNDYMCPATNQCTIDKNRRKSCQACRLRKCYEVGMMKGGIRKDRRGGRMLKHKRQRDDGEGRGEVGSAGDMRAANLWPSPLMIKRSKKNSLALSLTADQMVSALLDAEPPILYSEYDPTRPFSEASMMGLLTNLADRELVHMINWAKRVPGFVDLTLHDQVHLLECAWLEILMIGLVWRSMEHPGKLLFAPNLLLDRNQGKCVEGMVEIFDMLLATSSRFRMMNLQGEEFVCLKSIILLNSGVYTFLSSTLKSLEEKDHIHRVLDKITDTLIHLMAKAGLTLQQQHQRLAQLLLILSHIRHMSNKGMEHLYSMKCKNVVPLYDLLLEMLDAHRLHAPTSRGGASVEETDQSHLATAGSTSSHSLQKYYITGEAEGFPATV
smiles,measurement,setting,value
CNC(=O)Oc1cc(C)c(SC)c(C)c1,AC50,[1],8.61 µM (active)
same,AC50,[2],13 µM (active)
same,AC50,[3],20 µM (active)
same,AC50,[4],24.6 µM (active)
same,outcome,[5],inactive
same,outcome,[6],inactive
same,AC50,[7],20 µM (active)
same,outcome,[8],inactive
same,outcome,[9],inactive
same,outcome,[10],inactive
same,outcome,[11],inactive
same,AC50,[12],20 µM (active)
same,outcome,[13],inactive
same,AC50,[14],8.16 µM (active)
same,outcome,[15],inactive
same,outcome,[16],inactive
same,outcome,[17],inactive
same,outcome,[18],inactive
same,outcome,[19],inactive
Clc1ccc(-c2ccccc2)cc1,AC50,[1],36.8 µM (active)
same,outcome,[20],inactive
same,outcome,[2],inactive
same,outcome,[3],inactive
same,outcome,[4],inactive
same,outcome,[5],inactive
same,outcome,[6],inactive
same,AC50,[7],32.9 µM (active)
same,outcome,[8],inactive
same,outcome,[9],inactive
same,outcome,[10],inactive
same,outcome,[11],inactive
same,outcome,[12],inactive
same,outcome,[13],inactive
same,outcome,[14],inactive
same,outcome,[15],inactive
same,outcome,[16],inactive
same,outcome,[17],inactive
same,outcome,[18],inactive
same,outcome,[19],inactive
O=C(O)c1cc[c]([Hg][Cl])cc1,outcome,[1],inactive
CCC(C)c1cc([N+](=O)[O-])cc([N+](=O)[O-])c1OC(=O)C=C(C)C (centres undefined),AC50,[2],11.2 µM (active)
same,AC50,[3],14.4 µM (active)
same,AC50,[4],5.85 µM (active)
same,AC50,[5],34.2 µM (active)
same,AC50,[6],32.5 µM (active)
same,AC50,[7],9.17 µM (active)
same,AC50,[8],8.21 µM (active)
same,AC50,[9],32.8 µM (active)
same,outcome,[10],inactive
same,outcome,[11],inactive
same,AC50,[12],36.2 µM (active)
same,AC50,[13],33 µM (active)
same,AC50,[14],7.73 µM (active)
same,AC50,[15],7.21 µM (active)
same,outcome,[16],inactive
same,AC50,[17],35 µM (active)
same,AC50,[18],28.2 µM (active)
same,AC50,[19],8.87 µM (active)
C[N+](C)(C)CC(=O)O,outcome,[1],inactive
CN(N=O)c1ccccc1,outcome,[1],inactive
same,outcome,[20],inactive
O=c1[nH]c(Cl)c(Cl)cc1Cl,outcome,[20],inactive
same,outcome,[2],inactive
same,outcome,[3],inactive
same,outcome,[4],inactive
same,outcome,[5],inactive
same,outcome,[6],inactive
same,outcome,[7],inactive
same,outcome,[8],inactive
same,outcome,[9],inactive
same,outcome,[10],inactive
same,outcome,[11],inactive
same,outcome,[12],inactive
same,outcome,[13],inactive
same,outcome,[14],inactive
same,outcome,[15],inactive
same,outcome,[16],inactive
same,outcome,[17],inactive
same,outcome,[18],inactive
same,outcome,[19],inactive
COC(C)(C)CCC[C@H](C)C/C=C/C(C)=C/C(=O)OC(C)C,AC50,[2],26 µM (active)
same,AC50,[3],28.7 µM (active)
same,AC50,[4],28.3 µM (active)
same,AC50,[5],20 µM (active)
same,outcome,[6],inactive
same,AC50,[7],31.6 µM (active)
same,AC50,[8],20 µM (active)
same,outcome,[9],inactive
same,outcome,[10],inactive
same,outcome,[11],inactive
same,AC50,[12],17.2 µM (active)
same,AC50,[13],29.9 µM (active)
same,AC50,[14],20 µM (active)
same,AC50,[15],33.7 µM (active)
same,outcome,[16],inactive
same,outcome,[17],inactive
same,AC50,[18],29.7 µM (active)
same,AC50,[19],28.6 µM (active)
CCOP(=O)(OCC)Oc1ccc([N+](=O)[O-])cc1,outcome,[20],inactive
